Shown is part of a subset that was picked to be rich in hits.
KDM5B inhibitor: inhibitors of human KDM5B histone demethylase; 220,000 compounds, 2.6% hits; Q9UGL1; Potency, µM (titrated, usually from 57.7 µM), most hits filed as inhibitors; KDM5B demethylase, FDH-coupled NADH fluorescence (FDH is formaldehyde dehydrogenase); active = well fitted inhibition curve with a large enough effect; note: 0% is about no effect; nearly all actives have a fitted effect of over 70% in size
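Compound dilutions met 200 nM (final) KDM5BΔAP for 10 min at room temperature before substrate addition. The substrate mix held 12.5 µM H3K4me3 with cofactors 25 µM α-ketoglutarate and 50 µM Fe²⁺. NADH signal gain over 30 min defined activity.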
Numbers without * were called inactive. Potency is the fitted concentration of half-maximal effect.

Screening Cc1ccsc1C(=O)OCC(=O)c1ccccc1 returned KDM5B inhibitor inactive.
Screening N#Cc1ccc(OCCOC(=O)c2ccccc2SCC2CCCO2)cc1 (stereo not given) returned KDM5B inhibitor inactive.
`CCNC(=O)NC(=O)C(C)Sc1ccc(F)cc1` (stereo not given) gave KDM5B inhibitor inactive.
For Cc1cc(N2CCN(Cc3ccc(F)c(F)c3)C(CCO)C2)nc(N)n1 (stereo not given) the results were KDM5B inhibitor inactive.
O=C(Cn1c(=O)nc(-c2ccccc2)c2ccccc21)NCc1ccccc1Cl was read as KDM5B inhibitor inactive.
Screening Cc1ccc(C(=O)N2CCC3(CC2)N=C(c2ccc(C)cc2)NO3)cc1 returned KDM5B inhibitor inactive.
Screening CC(=O)c1ccc(NC(=O)c2cc3n(n2)CC(c2ccc(Br)cc2)OC3)cc1 (stereo not given) returned KDM5B inhibitor inactive.
O=C(c1ccc2c(c1)OCO2)N1CCN(c2cc(-c3ccc(F)cc3)[nH]n2)CC1 was read as KDM5B inhibitor inactive.
COc1cccc(N2CCN(C(=O)c3cc(NC(=O)C(C)C)cc4nc(C)ccc34)CC2)c1 was read as KDM5B inhibitor inactive.
For O=C(Nc1ccc2oc(-c3ccccc3)cc(=O)c2c1)c1ccc(F)cc1 the results were KDM5B inhibitor inactive.
For COc1cccc(CNC(=O)Cn2c(N3CCOCC3)nc(C)cc2=O)c1 the results were KDM5B inhibitor inactive.
`Cn1ccc(NC(=O)c2cc(-c3ccccc3F)cc3c2OCCN3Cc2cccnc2)n1` gave KDM5B inhibitor 28µM*.
O=C(NCC1CC1)c1cc2n(n1)CC(c1ccc(Cl)cc1)OC2 (stereo not given) was read as KDM5B inhibitor inactive.
`Cc1ccc(C(=O)NCCN2CCCC2)cc1` gave KDM5B inhibitor inactive.
`COCC(=O)Nc1nc2c(s1)C[C@@H]1[C@](C)(CO)[C@H](O)CC[C@@]1(C)[C@@H]2CC(=O)NC(C)C` gave KDM5B inhibitor inactive.
Screening COc1ccc(CNC(=O)COC(=O)c2ccc(S(=O)(=O)N3CCCCCC3)cc2)cc1OC returned KDM5B inhibitor inactive.
`COCC1CN(C)CC12CCN(S(=O)(=O)c1cc(F)cc(F)c1)CC2` (stereo not given) gave KDM5B inhibitor inactive.
Screening COc1cccc(CN2CCNc3cnc(OCc4cccnc4)cc3C2)c1 returned KDM5B inhibitor 35µM*.
Cc1cc(C)c(CNC(=O)c2nc(-c3cccc(F)c3)cc3c2ccn3C(C)C)c(=O)[nH]1 was read as KDM5B inhibitor inactive.
O=C(Nc1ccc2ccccc2c1)C1CCCCC1 was read as KDM5B inhibitor inactive.
For Cc1cc(N(CCO)CCO)nc(NCc2ccccc2)n1 the results were KDM5B inhibitor inactive.
For O=C1Nc2ccccc2CN(Cc2ccc(F)cc2)C12CCNCC2 the results were KDM5B inhibitor 45µM*.
`Cc1ncsc1C(=O)NCc1ccc(N2CCCC2)nc1` gave KDM5B inhibitor inactive.
Screening CCOc1cc(CNCc2cccnc2)cc(Cl)c1OCC returned KDM5B inhibitor inactive.
`COc1ccc(-c2ccc3nnc(CNC(=O)c4sccc4C)n3n2)cc1` gave KDM5B inhibitor 32µM*.
O=C(NCc1nnc2c(-c3nc(C4CC4)no3)cccn12)c1ccc(F)cc1Cl was read as KDM5B inhibitor 20µM*.
Cc1noc(C)c1C(=O)N[C@@H]1CN(c2ncccn2)C[C@H]1CN(C)C was read as KDM5B inhibitor 32µM*.
Screening Cc1ccc2oc(C(=O)NCc3ccc4c(c3)OCO4)cc(=O)c2c1 returned KDM5B inhibitor inactive.
`c1ccc2c(NC3C4CC5CC(C4)CC3C5)nc(N3CCCC3)nc2c1` (stereo not given) gave KDM5B inhibitor inactive.
For Cc1ccc(NC(=O)COc2cccc(F)c2)cc1OCc1cc(=O)n2c(ncn2C(C)C)n1 the results were KDM5B inhibitor inactive.
`O=C(NCc1nnc2c(-c3nc(C4CC4)no3)cccn12)c1cc(Cl)ccc1F` gave KDM5B inhibitor 28µM*.
Screening O=C1c2cnc(-c3cccc(F)c3)nc2OCCN1c1ccccc1 returned KDM5B inhibitor inactive.
Screening Cc1nc(N2CCC(NC(=O)c3nccc4ccccc34)CC2)cc(C(F)(F)F)n1 returned KDM5B inhibitor inactive.
For O=C(Nc1cccnc1)c1ccc2c(c1)OCCN(c1cccc(OC(F)(F)F)c1)C2 the results were KDM5B inhibitor inactive.
Screening COc1ccc2oc(=O)cc(CN3CCN(C(=O)c4cccc(C)c4)CC3)c2c1 returned KDM5B inhibitor inactive.
`CCC(C)c1ccccc1NC(=O)c1ccc(SC)cc1OC` (stereo not given) gave KDM5B inhibitor inactive.
`O=C(NCc1nnc2ccc(-c3ccc(Cl)cc3)nn12)C1(c2ccccc2)CC1` gave KDM5B inhibitor 20µM*.
`CCOc1ccc(CC(=O)NCc2nnc3ccc(-c4ccccc4)nn23)cc1` gave KDM5B inhibitor inactive.
`CC1=C(C(=O)Nc2ccccc2C)C(c2ccco2)C(C#N)=C(SCC(=O)c2ccc(F)cc2)N1` (stereo not given) gave KDM5B inhibitor inactive.
Screening Cc1cn2nc(C(=O)NC(C)c3ccccc3)cc2c(N2CCCC2)n1 (stereo not given) returned KDM5B inhibitor inactive.
Screening Fc1cccc(CNc2ccc3nnc(-c4ccccn4)n3n2)c1 returned KDM5B inhibitor inactive.
Screening Cc1ccccc1OCC(=O)OC1CCN(C)CC1 returned KDM5B inhibitor inactive.
`CC(C)=C(/C(=C/CS(=O)(=O)c1ccc(C)cc1)S(=O)(=O)c1ccc(Br)cc1)S(=O)(=O)c1ccc(Br)cc1` gave KDM5B inhibitor inactive.
CCCN(CC#N)CC(=O)NC(=O)NCc1ccccc1 was read as KDM5B inhibitor inactive.
`COc1ccc(C(=O)N[C@@H]2CCC[C@@H]2C(=O)N2CCN(c3ccc(Cl)cc3)CC2)cc1` gave KDM5B inhibitor inactive.
For CCN(CC)C(=O)CN1C(=O)NC2(CCC(C)CC2)C1=O (stereo not given) the results were KDM5B inhibitor inactive.
Screening CCCCn1nc(C(=O)NCC(=O)Nc2ccc(Br)cc2C)c2ccccc2c1=O returned KDM5B inhibitor inactive.
For O=Cc1cccc(-c2cccs2)c1 the results were KDM5B inhibitor inactive.
Screening Cc1cc(-c2cccc(CCOc3cnc4c(ccn4CC(=O)O)c3)c2)ccn1 returned KDM5B inhibitor 35µM*.
For CC(NC(=O)c1noc(-c2ccc3c(c2)OCO3)n1)c1ccccc1 (stereo not given) the results were KDM5B inhibitor inactive.
`O=C(COCC1CCCO1)N1CCc2onc(-c3ccc4c(c3)OCO4)c2C1` (stereo not given) gave KDM5B inhibitor 22µM*.
Screening CCCOc1ccccc1C(=O)N1CCC(c2nc3ccccc3o2)CC1 returned KDM5B inhibitor inactive.
For COc1ccc(NC(=O)C2(C)COCc3cnc(Nc4ccccc4)nc32)cn1 (stereo not given) the results were KDM5B inhibitor inactive.
For CCn1c(-n2nc(C)cc2C)nc2c1c(=O)n(Cc1ccc(F)cc1)c(=O)n2C the results were KDM5B inhibitor inactive.
O=C(NCCSc1ccc(Cl)cc1)c1ccc2c(c1)OCCCO2 was read as KDM5B inhibitor inactive.
For CC(C)NC(=O)N[C@H]1CCN2C(=O)c3cc(-c4ccc(Cl)cc4)ccc3NC(=O)[C@H]12 the results were KDM5B inhibitor 32µM*.
Screening CN(C)C[C@@H]1CN(c2ccncn2)C[C@H]1NC(=O)c1c(F)cccc1F returned KDM5B inhibitor inactive.
